Compound activity deposited in PubChem by Center for Chemical Genomics, University of Michigan.
Dicer processing – human Dicer pre-microRNA cleavage inhibition. Q9UPY3. hit rate 6% among 47,000. cat-ELCCA pre-miR-21 Dicer processing, chemiluminescence; hits give high values. z-score at 25 µM; in the data active = z-score above about 3, passing the limit was not always enough;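 also: plate controls were vehicle for no effect and no enzyme for full effect; higher signal means more uncleaved substrate so more Dicer inhibition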
Target sequence (Q9UPY3 whole entry, looked up): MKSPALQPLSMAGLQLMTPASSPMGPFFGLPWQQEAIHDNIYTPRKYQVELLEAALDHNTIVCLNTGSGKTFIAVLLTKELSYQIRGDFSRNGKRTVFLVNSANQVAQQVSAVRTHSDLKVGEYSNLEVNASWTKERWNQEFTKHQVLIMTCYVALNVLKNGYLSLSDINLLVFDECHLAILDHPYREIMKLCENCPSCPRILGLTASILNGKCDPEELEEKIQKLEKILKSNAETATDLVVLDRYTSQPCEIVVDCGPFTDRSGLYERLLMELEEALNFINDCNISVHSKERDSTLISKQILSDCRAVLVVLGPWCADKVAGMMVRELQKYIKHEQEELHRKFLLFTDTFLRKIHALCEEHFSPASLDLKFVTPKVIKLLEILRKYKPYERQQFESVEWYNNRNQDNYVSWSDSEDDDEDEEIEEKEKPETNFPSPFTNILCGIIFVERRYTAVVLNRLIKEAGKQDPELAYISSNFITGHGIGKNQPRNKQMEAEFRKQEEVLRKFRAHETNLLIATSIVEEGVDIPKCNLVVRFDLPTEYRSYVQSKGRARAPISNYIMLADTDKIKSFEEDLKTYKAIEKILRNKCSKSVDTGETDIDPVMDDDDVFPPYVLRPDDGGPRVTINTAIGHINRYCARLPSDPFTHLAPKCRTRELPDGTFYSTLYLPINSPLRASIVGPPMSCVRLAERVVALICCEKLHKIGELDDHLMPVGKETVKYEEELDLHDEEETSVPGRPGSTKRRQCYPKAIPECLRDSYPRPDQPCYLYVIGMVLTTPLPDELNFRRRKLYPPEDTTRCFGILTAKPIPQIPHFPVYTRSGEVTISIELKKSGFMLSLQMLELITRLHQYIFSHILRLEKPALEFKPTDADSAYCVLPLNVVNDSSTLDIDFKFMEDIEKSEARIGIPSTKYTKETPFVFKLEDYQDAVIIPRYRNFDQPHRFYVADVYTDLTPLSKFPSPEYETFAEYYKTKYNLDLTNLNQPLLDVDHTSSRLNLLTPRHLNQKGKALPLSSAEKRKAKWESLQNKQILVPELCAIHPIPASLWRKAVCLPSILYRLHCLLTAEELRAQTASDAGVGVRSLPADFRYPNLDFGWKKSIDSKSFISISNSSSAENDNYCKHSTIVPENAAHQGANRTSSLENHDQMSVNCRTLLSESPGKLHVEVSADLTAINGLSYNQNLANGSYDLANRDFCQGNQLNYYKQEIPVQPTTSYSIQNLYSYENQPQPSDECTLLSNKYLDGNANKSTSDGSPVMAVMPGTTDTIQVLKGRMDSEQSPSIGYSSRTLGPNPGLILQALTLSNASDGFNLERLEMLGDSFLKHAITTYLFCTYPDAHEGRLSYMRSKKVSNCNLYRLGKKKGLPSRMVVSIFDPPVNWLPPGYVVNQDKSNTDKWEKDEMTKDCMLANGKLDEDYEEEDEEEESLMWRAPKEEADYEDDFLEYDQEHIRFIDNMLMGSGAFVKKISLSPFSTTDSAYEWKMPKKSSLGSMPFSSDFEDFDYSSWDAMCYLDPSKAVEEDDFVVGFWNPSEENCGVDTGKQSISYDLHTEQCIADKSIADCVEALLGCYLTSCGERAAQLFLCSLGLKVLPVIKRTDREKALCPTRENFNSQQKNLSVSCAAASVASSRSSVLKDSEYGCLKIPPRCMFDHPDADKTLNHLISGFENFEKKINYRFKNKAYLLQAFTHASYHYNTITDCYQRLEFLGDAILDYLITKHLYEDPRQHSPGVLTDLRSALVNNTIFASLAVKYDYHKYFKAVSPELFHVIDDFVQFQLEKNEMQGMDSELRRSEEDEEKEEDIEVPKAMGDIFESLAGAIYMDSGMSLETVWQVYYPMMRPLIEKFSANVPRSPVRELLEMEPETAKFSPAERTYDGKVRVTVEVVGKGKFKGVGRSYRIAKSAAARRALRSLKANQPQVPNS
* = called active by the depositor. Shown is part of a subset that was picked to be rich in hits.

SMILES | Dicer processing
COc1ccc(-n2nc(C(=O)O)c(C)c(C#N)c2=O)cc1 | -2.04
Cc1nn(-c2ccccc2)nc1C(=O)NNC(=O)c1ccccc1N | 0.74
CC(C)c1cc(Oc2ccc([N+](=O)[O-])cn2)cc(C(C)C)c1 | -0.38
COc1ccc(-c2nc(SCc3ccccc3)n(S(C)(=O)=O)n2)cc1 | 5.19*
CCCOc1ccc(C2c3c(oc4ccccc4c3=O)C(=O)N2c2nc(C)c(C)s2)cc1OCC (stereo not given) | -0.12
Cc1ccc(N2C(=O)C3ON(c4ccccc4)C(c4ccncc4)C3C2=O)cc1Cl (stereo not given) | 0
O=c1oc(-c2ccc(-c3ccccc3)cc2)nc2ccccc12 | 0.22
Cc1ccc(Cn2[nH]nnc2=S)cc1 | -2.61
CC(=O)Oc1c(I)c(=O)n(C)c2ccccc12 | -0.68
CCOC(=O)c1c(NC(=O)Nc2ccc(Cl)cc2)sc(C)c1-c1ccccc1 | -1.11
CC(=O)Nc1ccc(C(C)C)cc1Br | -0.07
Cc1ccc(-c2cc3nc(C)c(-c4ccccc4)c(N)n3n2)cc1 | 0.66
CC(=O)Nc1ccc(S(=O)(=O)Nc2ccc(-c3csc(C)n3)cc2)cc1Cl | -0.43
O=c1c2oc3nc(-c4ccccc4)cc(-c4ccco4)c3c2ncn1/N=C/c1ccc2c(c1)OCO2 | 2.11
NC(=S)Nc1csc(C(F)(F)F)c1-c1ccccc1 | 3.28*
Cc1cc(C)c(C)c(S(=O)(=O)Nc2ccc3oc(=O)sc3c2)c1C | 4.27*
CCSC1=N/C(=C\c2ccc(N(CC)CC)cc2OC)C(=O)S1 | 0.19
CCCCCOc1ccc2c(C)cc(=O)oc2c1 | -0.33
COc1ccc(OC)c(C(=O)c2oc3ccccc3c2NC(=O)CSc2ccccn2)c1 | 3.34*
Cc1ccc(S(=O)(=O)NNC(=S)Nc2c(Cl)cccc2Cl)cc1 | -0.42
CC(C)(C)c1cc2ncnc(N3CCOCC3)c2s1 | 1.17
COc1ccc(/C=N/Nc2ncnc3cc(C(C)(C)C)sc23)cc1 | 1.77
CCOC(=O)NC(=S)Nc1ccc(C(C)(C)C)cc1NC(=S)NC(=O)OCC | 1.5
Cc1ccc2nc(C(F)(F)F)cc(OC(C)C)c2c1 | 0.16
COc1ccc(Br)cc1Br | 0.45
SMILES | Dicer processing
O=C(COC(=O)CN1C(=O)C(=O)c2ccccc21)NCc1ccco1 | 1.35
NN1CC(=O)N(c2cccc(C(F)(F)F)c2)CC1=O | 1.21
CC1(C)Cc2cc3c(cc2C(SCc2ccccc2)=N1)OCCO3 | -0.25
CC(C)S(=O)(=O)c1csc(C(=O)NNS(=O)(=O)c2ccc(Cl)cc2)c1-n1cccc1 | -0.91
Cn1c(=O)c(Nc2ccccc2)c2c3c(cccc31)C(=O)c1ccccc1-2 | 3.31*
Cc1onc(-c2ccccc2Cl)c1C(=O)OCC(=O)c1ccc(Br)cc1 | 3.92*
Cc1coc(=O)n1-c1ccc(Cl)cc1Cl | -0.07
Clc1ccccc1-c1cc2ccccc2[nH]1 | 3.96*
CC(C)c1ccc(C2Sc3ccccc3N=C3c4ccccc4OCC32)cc1 (stereo not given) | -0.67
N#CC1=C(c2ccc(Cl)cc2)Sc2ccccc2NC1=O | -0.31
COc1ccc(C2(CNS(=O)(=O)c3ccccc3)CCCC2)cc1OC | 5.94*
CCOC(=O)c1c(O)c(O)c(C(=O)OCC)n1-c1ccc(OC)cc1 | 0.01
C=CCn1nc2sc3ccccc3n2c(=O)c1=O | 1.15
Cc1ccc(CSC2=NCCCN2)cc1 | 1.11
COC(=O)COc1ccc2c(=O)c(Oc3ccc(F)cc3)c(C)oc2c1 | 0.1
FC(F)(F)Oc1ccccc1NCn1nnc2ccccc21 | 3.58*
CN1CC23C=CC(O2)C(C(=O)O)C3C1=O (stereo not given) | 2.08
Cc1ccccc1S(=O)(=O)Nc1ccnn1C | -0.72
COC(=O)c1ccc2c(c1)N(C)S(=O)(=O)c1cnc(SCC(=O)Nc3ccccc3)nc1-2 | 5*
CCCCC1(C2CC(=O)N(c3cc(F)ccc3F)C2=O)C(=O)N(c2ccccc2)N(c2ccccc2)C1=O (stereo not given) | 0.44
Cc1ccc2c(c1)N(C(=O)NC1CCCCC1)C(C)(C)CC2C (stereo not given) | 3.16*
CCc1cc(C(=O)c2ccc(OC)cc2)c(NC(=O)Nc2ccc(F)cc2)s1 | 0.31
CCN1C(=O)C2(/C(=C(/O)c3ccc(F)cc3)C(=O)C(=O)N2CCCN2CCOCC2)c2ccccc21 (stereo not given) | 2.42
COc1ccc(Oc2coc3cc(OCC(=O)NC4CCCCC4)ccc3c2=O)cc1 | -1.01
Nc1ccc2oc(-c3cccc4ccccc34)nc2c1 | 5.22*
SMILES | Dicer processing
CCOC(=O)c1c(N2C(=O)CC3(CCCC3)C2=O)sc(C)c1-c1ccccc1 | -0.59
Cc1cccc(C(=O)Oc2c(Br)cc(C(F)(F)F)cc2[N+](=O)[O-])c1 | -0.04
Cc1c2c(=O)n(-c3nc4ccccc4s3)nc-2cc(O)n1Cc1ccccc1 | 0.33
Cc1ccc(Sc2ncnc3sccc23)cc1 | -1.07
CC1(C)C(=O)OC(C(=O)c2ccc(-c3ccccc3)cc2)C(C)(C)C1=O (stereo not given) | -0.53
Cc1nnc(NC(=O)CSc2ccccn2)s1 | 0.78
NC(=O)CCS(=O)(=O)CCC(N)=O | -0.79
Oc1ccc(/C=N/NC(=S)NC2CC3CCC2C3)cc1 (stereo not given) | 24.2*
NNC(=O)c1nn(-c2ccccc2)c(=O)cc1O | 2.48
CC1CCN(C(=O)Cn2cc(C(=O)C3CCCCC3)c3ccccc32)CC1 | 1.48
CC(C)(C)C(=O)NC(=O)Nc1cc(C(F)(F)F)ccc1Cl | 4.07*
Cc1ccc2oc(-c3ccc(N)cc3O)nc2c1 | 0.56
COc1ccc(N2CCN(c3ncc4c(n3)CCCC4=O)CC2)cc1 | -1.59
CC(=O)c1sc2nc(C)cc(C)c2c1N | -1.58
NC1=NC(=O)CC(C(=O)Nc2ccc(Oc3ccc(Cl)cc3)cc2)S1 (stereo not given) | 0.62
CC1=CS(=O)(=O)CC1Sc1n[nH]c(C)n1 (stereo not given) | -0.17
CSc1ccc(CN2CCN(CC3CC=CCC3)CC2)cc1 (stereo not given) | 1.22
CCOC(=O)N1CCc2c(sc3c2C(=O)NC(c2cc(Br)ccc2O)N3)C1 (stereo not given) | -6.91
N#CCC(=O)NNC(=S)Nc1cc(C(F)(F)F)cc(C(F)(F)F)c1 | 0.01
Cc1c(/C=C/C(=O)Oc2c(Cl)cccc2Cl)sc2ccccc12 | -0.72
Clc1cccc(Nc2nnns2)c1Cl | 1.36
CCOC(=O)C1C2C=CC3(CN(c4ccccc4C)C(=O)C13)O2 (stereo not given) | 0.36
O=C(CSc1nnc(-c2ccccc2)c(-c2ccccc2)n1)N1CCc2ccccc21 | -0.32
CCOC(=O)c1cc(C#N)c(Oc2ccc(Cl)cc2)nc1C(F)(F)F | 3.08
CCCCn1c(C)cc(=S)cc1C | 4.49*
SMILES | Dicer processing
COC(=O)c1scc(S(=O)(=O)C(C)C)c1N/N=C(\C#N)C(=O)c1cccs1 | -0.24
CCCSc1nnc2c3ccccc3n(CC)c2n1 | 1.1
CCOC(=O)Oc1ccc2c(=O)c(Oc3cc(C)cc(C)c3)coc2c1 | 0.12
COC(=O)C1=C(C(=O)OC)SC(=C2C(=S)C(C)(C)N3C(=O)C(=O)c4c(C)c(C)cc2c43)S1 | 0.01
COc1ccc(S(=O)(=O)Nc2ccc3oc4c(c3c2)C(=O)CCC4)cc1 | 0.14
CC[n+]1c(/C=C/c2ccc(N(C)C)cc2)ccn1-c1ccccc1 | 3.33*
COC(=O)C1C(=O)NC(SCC(N)=O)=C(C#N)C1c1ccc(Cl)cc1 (stereo not given) | 0.52
CCOC(=O)C(=NNc1ccccc1Cl)C(=O)OCC | -0.14
O=C(NCCO)c1cc2ccccc2c(=O)s1 | 3.79*
CCOC(=O)c1c(NC(=O)c2ccco2)sc(C)c1-c1ccccc1 | -0.75
